The values that follow come from PubChem BioAssay (NCI).

The panel holds about 79,000 compounds, 15% with a hit somewhere; the sample as a whole holds those more often. Unmarked numbers belong to inactive results. Calls of active or inactive are those of the source. Rule as the data show it: active = growth inhibition above about 70%; inactive = the rest.

Assay [1] in a line: NCI Yeast Anticancer Drug Screen. Data for the rad50 strain (AID 155).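 Also: 0% = growth of vehicle-only cultures of the same strain.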 The note with it: S. cerevisiae rad50 strain growth inhibition, active compounds read high. The essentials:
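Relative growth inhibition (compound vs vehicle) was measured in yeast with a defined repair-gene alteration.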

Assay [2] in a line: NCI Yeast Anticancer Drug Screen. Data for the mec2-1 strain (AID 157). The note with it: S. cerevisiae mec2-1 strain, active compounds read high. The essentials: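 Using mec2-1 yeast: add compound, measure growth, express inhibition versus vehicle-treated cultures.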
A short description of assay [3]: NCI Yeast Anticancer Drug Screen. Data for the sgs1 mgt1 strain (AID 161).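 Also: 0% = growth of cultures given vehicle only.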 The settings on record: S. cerevisiae sgs1 mgt1 strain, active compounds read high. Put shortly: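 Percent growth inhibition was derived by comparing compound-exposed mutant yeast with vehicle-exposed cultures. The strain carries alterations in DNA damage repair.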
Assay [4] is described as follows: NCI Yeast Anticancer Drug Screen. Data for the cln2 rad14 strain (AID 165).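 Also: 0% = growth equal to vehicle treated cultures.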 The settings on record: S. cerevisiae cln2 rad14 strain, active compounds read high. The essentials: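 Yeast strain cln2 rad14, bearing defects in cell cycle control and DNA repair, serves as the test system; values reflect growth inhibition compared with vehicle.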
Assay [5] can be described thus: NCI Yeast Anticancer Drug Screen. Data for the bub3 strain (AID 167). The settings on record: S. cerevisiae bub3 mutant strain, active compounds read high. The essentials: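 Screening used yeast with an engineered genetic alteration affecting cell cycle control. Compound-exposed cultures were compared with vehicle cultures, and reduced growth was taken as inhibition.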

The nature of assay [6]: NCI Yeast Anticancer Drug Screen. Data for the mlh1 rad18 strain (AID 175). The settings on record: S. cerevisiae mlh1 rad18 strain growth inhibition, active compounds read high. The essentials: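 Steps: expose repair-defective yeast to compound; measure growth; express inhibition against vehicle-treated controls.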
The mark [7] stands for this setting: at 5.0 µM (retest, dose inferred, filed as 0.5).
Setting [8] is: at 50.0 µM (retest, dose inferred, filed as 5.0).

For the compound `CCOC(=O)C(=O)CC1=Nc2ccccc2SC(c2cccc(C)c2)C1` (configuration not stated), the growth inhibition in assay [1] (setting [7]) was 2%; in assay [1] (setting [8]), 81% (active); in assay [1] (at 50.0 µM), 91.9% (active); in assay [2] (setting [7]), -1%; in assay [2] (setting [8]), 98% (active); in assay [2] (at 50.0 µM) it was 92.9% (active). The growth inhibition in assay [3] (setting [7]) is 7%; in assay [3] (setting [8]) it was 98% (active); in assay [3] (at 50.0 µM) it was 99.2% (active); in assay [4] (setting [7]), -2%; in assay [4] (setting [8]), 86% (active); in assay [4] (at 50.0 µM), 50%. Besides, the growth inhibition in assay [5] (setting [7]) is 12%; in assay [5] (setting [8]), 98% (active); in assay [5] (at 50.0 µM), 99.1% (active); in assay [6] (setting [7]), 2%; in assay [6] (setting [8]) it was 97% (active); in assay [6] (at 50.0 µM) it was 97.5% (active).
`CN(C)CCCNc1cc(/C=C/c2ccc([N+](=O)[O-])cc2)nc2ccccc12`: the growth inhibition was -6% in assay [1] (setting [7]); 70% (active) in assay [1] (setting [8]); 80.8% (active) in assay [1] (at 50.0 µM); -3% in assay [2] (setting [7]); 38% in assay [2] (setting [8]); 68.5% in assay [2] (at 50.0 µM). For the same compound, the growth inhibition in assay [3] (setting [7]) was -2%; in assay [3] (setting [8]) it was 60%; in assay [3] (at 50.0 µM), 86.3% (active); in assay [4] (setting [7]), -4%; in assay [4] (setting [8]), 64%; in assay [4] (at 50.0 µM) it was 39.1%. Besides, the growth inhibition is -6% in assay [5] (setting [7]); 45% in assay [5] (setting [8]); 60.9% in assay [5] (at 50.0 µM); -3% in assay [6] (setting [7]); 56% in assay [6] (setting [8]); 91.1% (active) in assay [6] (at 50.0 µM).
Consider `O=C1C=C(Br)C(=O)C12CCc1ccccc12` (configuration not stated), for which the growth inhibition in assay [1] (setting [7]) is 99% (active); in assay [1] (setting [8]), 99% (active); in assay [1] (at 50.0 µM), 99.7% (active); in assay [2] (setting [7]), 100% (active); in assay [2] (setting [8]), 99% (active); in assay [2] (at 50.0 µM) it was 99.8% (active). Moreover, the growth inhibition is 93% (active) in assay [3] (setting [7]); 100% (active) in assay [3] (setting [8]); 99.5% (active) in assay [3] (at 50.0 µM); 99% (active) in assay [4] (setting [7]); 99% (active) in assay [4] (setting [8]); 99.3% (active) in assay [4] (at 50.0 µM). In addition, the growth inhibition in assay [5] (setting [7]) is 99% (active); in assay [5] (setting [8]), 99% (active); in assay [5] (at 50.0 µM) it was 99.6% (active); in assay [6] (setting [7]), 99% (active); in assay [6] (setting [8]) it was 99% (active); in assay [6] (at 50.0 µM), 99.5% (active).
For `COc1ccc(CCCC(=O)O)c2c(OC)cccc12`, the growth inhibition is 14% in assay [1] (setting [7]); 58% in assay [1] (setting [8]); 80.8% (active) in assay [1] (at 50.0 µM); 0% in assay [2] (setting [7]); 48% in assay [2] (setting [8]); 39.9% in assay [2] (at 50.0 µM). For the same compound, the growth inhibition in assay [3] (setting [7]) was 7%; in assay [3] (setting [8]), 62%; in assay [3] (at 50.0 µM) it was 60.8%; in assay [4] (setting [7]), 23%; in assay [4] (setting [8]), 55%; in assay [4] (at 50.0 µM), 72.2% (active). Moreover, the growth inhibition in assay [5] (setting [7]) was 4%; in assay [5] (setting [8]), 60%; in assay [5] (at 50.0 µM) it was 49.9%; in assay [6] (setting [7]), 5%; in assay [6] (setting [8]) it was 73% (active); in assay [6] (at 50.0 µM), 78.3% (active).
On to `N#CC1C2CCC3(CC2CCN1C(=O)c1ccccc1)OCCO3` (configuration not stated), for which the growth inhibition is -1% in assay [1] (setting [7]); 59% in assay [1] (setting [8]); 32.5% in assay [1] (at 50.0 µM); -1% in assay [2] (setting [7]); 76% (active) in assay [2] (setting [8]); 72.2% (active) in assay [2] (at 50.0 µM). Further, the growth inhibition in assay [3] (setting [7]) is -6%; in assay [3] (setting [8]) it was 60%; in assay [3] (at 50.0 µM), 43%; in assay [4] (setting [7]) it was -7%; in assay [4] (setting [8]), 78% (active); in assay [4] (at 50.0 µM) it was 71.8% (active). The growth inhibition in assay [5] (setting [7]) is 12%; in assay [5] (setting [8]), 82% (active); in assay [5] (at 50.0 µM), 82.8% (active); in assay [6] (setting [7]), -7%; in assay [6] (setting [8]) it was 77% (active); in assay [6] (at 50.0 µM), 60.9%.
Regarding `CCC[CH2][Sn]([CH2]CCC)([O]C(=O)c1cccc(F)c1F)[O]C(=O)c1cccc(F)c1F`, the growth inhibition in assay [1] (setting [7]) is 73% (active); in assay [1] (setting [8]), 73% (active); in assay [1] (at 50.0 µM), 86.6% (active); in assay [2] (setting [7]), 62%; in assay [2] (setting [8]), 62%; in assay [2] (at 50.0 µM), 88% (active). In addition, the growth inhibition is 78% (active) in assay [3] (setting [7]); 78% (active) in assay [3] (setting [8]); 86.5% (active) in assay [3] (at 50.0 µM); 55% in assay [4] (setting [7]); 55% in assay [4] (setting [8]); 88.7% (active) in assay [4] (at 50.0 µM). Moreover, the growth inhibition is 62% in assay [5] (setting [7]); 62% in assay [5] (setting [8]); 87.9% (active) in assay [5] (at 50.0 µM); 67% in assay [6] (setting [7]); 67% in assay [6] (setting [8]); 86.4% (active) in assay [6] (at 50.0 µM).
For `NC(=S)NNC(=O)c1cccnc1`, the growth inhibition is 4% in assay [1] (setting [7]); 78% (active) in assay [1] (setting [8]); -5.1% in assay [1] (at 50.0 µM); 1% in assay [2] (setting [7]); 39% in assay [2] (setting [8]); -5.95% in assay [2] (at 50.0 µM). The growth inhibition in assay [3] (setting [7]) was 2%; in assay [3] (setting [8]), 46%; in assay [3] (at 50.0 µM) it was 45.6%; in assay [4] (setting [7]), 5%; in assay [4] (setting [8]), 75% (active); in assay [4] (at 50.0 µM) it was -31.4%. Moreover, the growth inhibition was 2% in assay [5] (setting [7]); 82% (active) in assay [5] (setting [8]); 0.15% in assay [5] (at 50.0 µM); -1% in assay [6] (setting [7]); 68% in assay [6] (setting [8]); 50.8% in assay [6] (at 50.0 µM).
Regarding `COc1ccc(Cc2nc3ccccc3s2)cc1OC`, the growth inhibition is 42% in assay [1] (setting [7]); 98% (active) in assay [1] (setting [8]); 90.3% (active) in assay [1] (at 50.0 µM); 39% in assay [2] (setting [7]); 99% (active) in assay [2] (setting [8]); 92.8% (active) in assay [2] (at 50.0 µM). Moreover, the growth inhibition was 61% in assay [3] (setting [7]); 99% (active) in assay [3] (setting [8]); 93.7% (active) in assay [3] (at 50.0 µM); 42% in assay [4] (setting [7]); 97% (active) in assay [4] (setting [8]); 91.9% (active) in assay [4] (at 50.0 µM). In addition, the growth inhibition is 51% in assay [5] (setting [7]); 99% (active) in assay [5] (setting [8]); 92.6% (active) in assay [5] (at 50.0 µM); 73% (active) in assay [6] (setting [7]); 99% (active) in assay [6] (setting [8]); 91.8% (active) in assay [6] (at 50.0 µM).
With `CN(C)C(=O)c1ccccc1SC(=S)NCc1ccccc1`, the growth inhibition is 0% in assay [1] (setting [7]); 99% (active) in assay [1] (setting [8]); 98.1% (active) in assay [1] (at 50.0 µM); -2% in assay [2] (setting [7]); 99% (active) in assay [2] (setting [8]); 91.3% (active) in assay [2] (at 50.0 µM). In addition, the growth inhibition in assay [3] (setting [7]) is 2%; in assay [3] (setting [8]), 93% (active); in assay [3] (at 50.0 µM) it was 95.8% (active); in assay [4] (setting [7]), -3%; in assay [4] (setting [8]) it was 99% (active); in assay [4] (at 50.0 µM) it was 95.3% (active). Moreover, the growth inhibition is -7% in assay [5] (setting [7]); 99% (active) in assay [5] (setting [8]); 88.2% (active) in assay [5] (at 50.0 µM); -3% in assay [6] (setting [7]); 98% (active) in assay [6] (setting [8]); 96.6% (active) in assay [6] (at 50.0 µM).
